# Measurements taken from paper PMC4336329 (PLoS ONE, 2015).
# Among all 310,000 compounds or so, about 14,000 (4.5%) showed an effect of 50% or more. The effect is printed as a negative number. The sample as a whole holds a higher share of strong results than the screen did.
# Molecular target: human ether-à-go-go-related gene (hERG) potassium channel (human, UniProt Q12809)
# Test: primary screen, population patch clamp on CHO cells stably expressing hERG; higher = less effect of the substance
# Description: Briefly, Chinese hamster ovary (CHO) cells stably expressing the hERG channel were dislodged from tissue culture flasks and dispensed into PPC plates. […] During the recording, background leak currents were estimated by a 100 ms step to -80 mV from an initial holding potential of -70 mV and subtracted from the subsequent current measurement. The campaign was conducted in two phases using slight differences in recording protocol. In the first phase, the initial voltage pulse used a 100 ms step to -30 mV from a holding potential of -70 mV, a 2 s conditioning step to +25 mV, and a 2 s test step to -30 mV. During the second phase of the screen, the potential during the conditioning step was raised to +45 mV. In both phases of the campaign, a secondary voltage pulse was applied using the same parameters as the second phase initial pulse. The initial and secondary pulses were applied in the absence of compound, and upon application of 1 μM and 10 μM test concentrations. […]
# 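Also: peak tail current of the secondary pulse compared with the same well before compound.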
# Chain of human ether-à-go-go-related gene (hERG) potassium channel (Q12809 whole entry, looked up): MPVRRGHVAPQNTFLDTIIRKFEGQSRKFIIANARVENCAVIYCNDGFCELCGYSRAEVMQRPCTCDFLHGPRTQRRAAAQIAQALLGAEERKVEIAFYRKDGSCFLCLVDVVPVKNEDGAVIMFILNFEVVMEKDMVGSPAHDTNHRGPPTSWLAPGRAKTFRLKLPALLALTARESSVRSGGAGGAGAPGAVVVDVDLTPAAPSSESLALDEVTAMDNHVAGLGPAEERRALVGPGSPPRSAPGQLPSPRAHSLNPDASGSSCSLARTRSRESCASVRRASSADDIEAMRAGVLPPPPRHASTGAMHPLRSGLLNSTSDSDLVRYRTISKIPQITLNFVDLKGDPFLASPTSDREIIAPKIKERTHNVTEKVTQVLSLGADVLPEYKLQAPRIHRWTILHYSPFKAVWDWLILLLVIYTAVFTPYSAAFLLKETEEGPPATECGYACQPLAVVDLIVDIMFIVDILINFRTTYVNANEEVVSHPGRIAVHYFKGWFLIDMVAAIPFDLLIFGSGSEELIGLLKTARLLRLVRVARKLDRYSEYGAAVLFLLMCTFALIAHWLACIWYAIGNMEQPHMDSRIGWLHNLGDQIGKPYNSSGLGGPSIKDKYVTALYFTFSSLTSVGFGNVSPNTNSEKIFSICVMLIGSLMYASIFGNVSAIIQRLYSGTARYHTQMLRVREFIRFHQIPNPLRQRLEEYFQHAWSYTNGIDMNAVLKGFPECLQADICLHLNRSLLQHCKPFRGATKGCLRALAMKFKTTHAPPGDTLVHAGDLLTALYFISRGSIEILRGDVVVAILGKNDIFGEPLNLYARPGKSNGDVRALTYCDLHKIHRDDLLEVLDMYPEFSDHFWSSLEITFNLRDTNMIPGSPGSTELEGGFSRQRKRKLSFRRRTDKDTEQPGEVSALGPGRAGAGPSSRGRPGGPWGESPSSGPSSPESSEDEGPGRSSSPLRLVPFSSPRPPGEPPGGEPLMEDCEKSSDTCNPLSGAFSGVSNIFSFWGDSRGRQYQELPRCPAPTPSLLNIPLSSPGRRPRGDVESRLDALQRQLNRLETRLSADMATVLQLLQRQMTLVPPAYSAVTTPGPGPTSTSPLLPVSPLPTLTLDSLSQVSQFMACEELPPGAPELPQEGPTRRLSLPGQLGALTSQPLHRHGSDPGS
row,Compound,"hERG current change (%, negative = inhibition) at 10uM [%]"
1,CCCC(c1nnnn1C(C)(C)CC)N1CCN(C(=O)c2ccco2)CC1.Cl (centres unmarked),-54
2,CCC[C@@H](CNC)NC[C@H](Cc1ccccc1)NCCCCc1ccccc1,-6.02
3,Cc1c(CCOC(=O)c2cc([N+](=O)[O-])cc([N+](=O)[O-])c2)sc[n+]1CCCCS(=O)(=O)[O-],23.4
4,Cc1ncc2c(c1OC(=O)c1ccc([N+](=O)[O-])cc1)COC(C)(C)OC2,-65.8
5,O=C(NCC1CCCO1)C(c1ccco1)N(Cc1ccc(F)cc1)C(=O)CN1C(=O)c2ccccc2S1(=O)=O (centres unmarked),-7.48
6,CC(=O)NNC(=O)CCn1c2c(c3ccccc31)CCCC2,9.01
7,Clc1ccc(C[n+]2cc(-c3ccccc3)n3c2CCC3)cc1Cl.[Cl-],-45.1
8,CCc1nnc(NC(=O)CCC(=O)NC2CCCCCC2)s1,3.71
9,CN(N)N=Nc1nc2c([nH]1)c(=O)n(C)c(=O)n2C,0.0258
10,O=C(NCc1cccnc1)c1ccc(-c2cc3ccccc3oc2=O)cc1,4.65
11,Cc1ccc2nc(SCC(=O)N/N=C/c3ccco3)cc(C)c2c1,10.4
12,Cc1[nH]c(C)c(S(=O)(=O)N(C)Cc2ccccc2)c1C(=O)N1CCCC1,15.2
13,CCOc1ccccc1NC(=O)C(OC(=O)C1CC1)c1ccccc1 (centres unmarked),-10.3
14,CC1CCCCN1CCNC(=O)C1CCCN(c2ncnc3c2nc2n3CCCCC2)C1 (centres unmarked),-14.3
15,O=C(CN1CCN(CC(=O)Nc2ccc(F)cc2)CC1)NCC1(N2CCOCC2)CCCCC1,-73.4
16,CCS(=O)(=O)Nc1cccc(C2=NN(S(=O)(=O)CC)C(c3ccccc3)C2)c1 (centres unmarked),1.69
17,CCC(CC)C(=O)NC12CC3CC(CC(C3)C1)C2,5.15
18,O=C(C1CCC(=O)N(C2CC2)C1)N1CCN(c2ccc(Cl)cc2)CC1 (centres unmarked),-38.1
19,Cn1nc(C(=O)NCC2CCCO2)c2ccccc2c1=O (centres unmarked),-3
20,O=C(CSCc1ccco1)Nc1cc(C(F)(F)F)ccc1N1CCOCC1,-49
21,C=CCn1c(SCC(=O)Nc2cc(C)on2)nc2sc3c(c2c1=O)CCCC3,-4
22,COc1ccc(CNC(=O)Nc2ccc3c(c2)N(C)C(=O)CS3)cc1,-0.138

row,Compound,"hERG current change (%, negative = inhibition) at 10uM [%]"
1,COc1ccc(S(=O)(=O)N2CCC(C(=O)NCCC3=CCCCC3)CC2)cc1OC,-23.5
2,COc1ccccc1N1CCN(C(=O)CCc2c[nH]c3ccccc23)CC1,3.69
3,CCCCc1cc(=O)oc2c(C)c(OCC(=O)N3CCC(C(N)=O)CC3)ccc12,-16.7
4,CCCCCCc1cc2cc(C(N)=O)c(=N)oc2cc1O,-59.8
5,O=C(NCc1ccccn1)c1cc(-c2ccncc2)nc2ccccc12,-25.6
6,Cn1nc(C(=O)OCc2ccc(F)cc2)c2ccccc2c1=O,3.57
7,CCOc1ccccc1OCC(=O)OCC(=O)c1c(N)n(CC(C)C)c(=O)n(C)c1=O,-67.5
8,Cc1ccc(OCCNC(=O)C2CC(=O)N(c3ccc(C)cc3)C2)cc1 (centres unmarked),-4.5
9,COc1ccc(-n2nc(C(=O)N3CCN(Cc4ccc5c(c4)OCO5)CC3)c3ccccc3c2=O)cc1,-4.87
10,O=C(c1ccco1)N1CCN(c2ncnc3scc(-c4cccs4)c23)CC1,-63.9
11,CCOc1ccc(CC(=O)OCn2nnc3ccccc3c2=O)cc1,11.4
12,CN1CCN(CC(=O)Nc2cc(S(=O)(=O)N3CCOCC3)ccc2Cl)CC1,4.13
13,Cc1cccc(NC(=O)CSCC(=O)N(C)CC(=O)Nc2cccc(F)c2)c1,-3.01
14,COc1ccc(CNC(=S)Nc2ccc(OC)cc2)cc1,3.09
15,CCc1noc(C)c1C(=O)N(CCCOC)c1c(N)n(Cc2ccccc2)c(=O)[nH]c1=O,27.3
16,COc1ccc(Nc2nc(Nc3ccc(OC)cc3)nc(-n3[nH]c(=O)c(C)c3C)n2)cc1,-10.1
17,Cc1ccc2c(c1)C1CN(C)CCC1N2C(=O)Cn1nnc(-c2ccccc2F)n1 (centres unmarked),-60.1
18,N#CCCn1cc(C(=O)Nc2ccccc2Br)c(-c2ccc([N+](=O)[O-])cc2)n1,-46.9
19,COc1ccccc1N1CCN(CC(O)COCCOc2ccc(Br)cc2)CC1.Cl (centres unmarked),-58.8
20,Nc1c(N2CCCC2)c2ccccc2oc1=O,2.82
21,c1cc(-c2nnc3n2CCC3)[nH]n1,12.5
22,COCCn1nnnc1C(c1ccc(OC)c(OC)c1)N1CCN(c2nc3ccccc3s2)CC1 (centres unmarked),-56.3

row,Compound,"hERG current change (%, negative = inhibition) at 10uM [%]"
1,NC(=S)N=Nc1c(O)n(CC(=O)Nc2ccccc2)c2ccccc12,16.4
2,COc1ccc(NCc2ccc([N+](=O)[O-])s2)cc1,-13.6
3,Cl.N=c1sccn1CC(=O)Nc1ccc(Cl)c(S(=O)(=O)N2CCOCC2)c1,-50.4
4,Cc1ccc2nc3sc(C(=O)N4CCCc5ccccc54)c(N)c3cc2c1,2.69
5,O=C(Cn1c2ccc(F)cc2c2nc3n(c(=O)c21)CCS3)Nc1ccccc1C(F)(F)F,15.6
6,N#Cc1sc(C(N)=O)c(-c2ccccc2)c1-c1ccccc1,9.86
7,COc1ccccc1-c1cc(-c2ccc(O)cc2)nc(N)c1C#N,13.9
8,Cc1ccc(C(=O)N/C(=C\c2cccs2)C(=O)NCc2ccncc2)cc1,-52.9
9,Cc1ccc(CN2CCN(Cc3ccc(O)cc3)CC2CCO)o1 (centres unmarked),-7.85
10,CCCCn1c(NCc2cccs2)nc2ccccc21,-55.9
11,Cc1cc(/C=C2/SC(=O)N(CC(=O)N3CCCC3)C2=O)c(C)n1C,-5.16
12,CCCCOc1ccc(C(=O)Nc2cc(C)c(OCC(=O)N3CCOCC3)c(C)c2)cc1,-24.8
13,CCn1cc(C(=O)N2CCOCC2)c(=O)c2cc(S(=O)(=O)N(C)C3CCCCC3)ccc21,0.899
14,COc1ccc(Cl)cc1C(=O)CSc1nnnn1C1CCCCC1,-4.88
15,COc1ccc(/C=N/NC(=O)c2ccccc2OCc2ccccc2)c(OC)c1,-53.8
16,CCOc1ccc(C(=O)N2CCN(c3ccccc3)CC2)cc1OCC,-32.4
17,CCN(CC)CCn1c2c(c(SCC(=O)Nc3ccc4c(c3)OCCO4)nc1=O)CCCC2,-20.4
18,N#CC(c1ccccc1)N1CCOCC1 (centres unmarked),6.63
19,CCN(CC)C(=O)CSc1nnc2sc3ccccc3n12,14.8
20,COc1ccc(C(=O)Nc2ccccc2C(=O)N2CCOCC2)cc1Br,-17.3
21,CCC(C)NCCOCCOc1ccc(Cl)cc1Br.O=C(O)C(=O)O (centres unmarked),-51.1
22,Clc1cc(Br)ccc1OCCOCCN1CCCC1.O=C(O)C(=O)O,-57.1

row,Compound,"hERG current change (%, negative = inhibition) at 10uM [%]"
1,O=C(CCCN1C(=O)/C(=C/c2ccccc2)SC1=S)Nc1cccc(O)c1,2.17
2,Nc1cc(Cl)cc(C(=O)O)c1Cl,15.9
3,Cc1ccc(CN(Cc2cc3cc(C)ccc3[nH]c2=O)C(=O)N2CCOCC2)cc1,-13.2
4,O=C(NCc1cccs1)c1nc2c(nnn2Cc2ccccc2Cl)c(=O)[nH]1,5.42
5,CCOC(=O)c1c(-c2ccccc2)csc1NC(=S)NC,-3.27
6,CCc1ccc(OCC(=O)N/N=C/c2cc([N+](=O)[O-])ccc2N2CCOCC2)cc1,-14.6
7,C#Cc1ccc(CN2CCN(CCc3ccccc3)C(CCO)C2)cc1 (centres unmarked),-58.8
8,CC(=O)c1ccc(OC(=O)C2CSC3(C)CCC(=O)N23)cc1 (centres unmarked),12.4
9,Cc1cccc(OCC(O)Cn2c(NCc3cccnc3)nc3c2c(=O)[nH]c(=O)n3C)c1 (centres unmarked),-9.46
10,Cc1cc(C)cc(OCC(=O)N/N=C/c2ccco2)c1,37.4
11,N#Cc1cc(Sc2ccccn2)c([N+](=O)[O-])cc1C#N,-18.9
12,Cc1cc(OCC(=O)NC2CCN(Cc3ccccc3)CC2)c2c(C)c(C)c(=O)oc2c1,-22.4
13,Cc1c(-c2ccccc2)oc2c(C(=O)N3CCN(c4ccccc4F)CC3)cccc2c1=O,-8.63
14,[N-]=[N+]=NC[C@H](Cc1ccccc1)N1CC[C@@H](OCc2ccccc2)CCC1=O,-13.3
15,O=C(CCCC(=O)OCC1CCCO1)OCC1CCCO1 (centres unmarked),8.27
16,O=C(/C=C/c1ccccc1)NC(=O)c1ccccc1O,9.95
17,O=C(CSc1nnc(NC(=O)C2CC(=O)N(c3ccccc3)C2)s1)NCc1ccco1 (centres unmarked),16.9
18,O=c1oc2ccccc2c(Cl)c1CN1CCCCC1,24.1
19,COc1ccc(-n2cc(CNCc3cccnc3)c(-c3cccc(F)c3)n2)cc1,-47.7
20,COCc1ccc(C(=O)N2CCCC(Nc3ccc(C(C)C)cc3)C2)o1 (centres unmarked),-0.274
